Test results taken from PubChem BioAssay (NCI).
Where “and” joins values, the source holds several entries; their conditions need not be identical. Equal values may be shown once. About 83,000 compounds went through this panel and 20% of them were active in at least one assay; those are over-represented in the sample as a whole.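 Single-dose data. Exposure time 48 hours. Values below 10 considered active.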 Calls of active or inactive are those of the source.

test system: MDA-MB-468 breast; test: NCI-60 one-dose screen, 48 h (100 = growth as untreated, 0 = no growth, -100 = all killed); details: 10 µM unless noted

Question: `N#C/C(=C\c1ccc(C(F)(F)F)cc1)c1cc2ccccc2[nH]1` was tested. Which growth did it give?
Answer: Its growth is 96.9% (inactive).

Question: For `COc1cc(/C=C2\CN(C(=O)CCN3CCC(=NO)CC3)C/C(=C\c3cc(OC)c(OC)c(OC)c3)C2=O)cc(OC)c1OC`, which growth is on record?
Answer: The growth was -41.2% (active).

Question: `S=c1nc(CS)[nH]c2ccccc12` was tested. Which growth did it give?
Answer: The growth was 103% (inactive).

Question: Which growth does the source give for `CC1C(/C=N/Nc2ccccc2)C(C#N)(C#N)C1(C#N)C#N` (stereo not given) here?
Answer: Its growth is 91.3% (inactive).

Question: Which growth does the source give for `O=C1/C(=C\c2cccn2Cc2ccc(F)cc2)c2ccccc2N1c1c(Cl)cccc1Cl` here?
Answer: Its growth is 9.21% (active).

Question: Which growth does the source give for `COc1cnc2c(c1)C(=O)c1c-2n(CCCN2CCN(C)CC2)c(=O)c2cc(Cl)ccc12` here?
Answer: The growth was 54.2% (inactive).

Question: How did the growth turn out when `BrC(Br)(Br)c1cnc2ccccc2n1` was run?
Answer: The growth was -24.8% (active).

Question: For `CC1CC2Oc3ccc(Cl)cc3C(=O)N2O1` (stereo not given), which growth is on record?
Answer: Its growth is 94.5% (inactive).

Question: Which growth does the source give for `CC1NC(=S)NC(=O)/C1=C/c1cc(=O)oc2c1ccc1ccccc12` (stereo not given) here?
Answer: The growth was 103% (inactive).

Question: Which growth does the source give for `Clc1ccc(C2=NN(c3ccccc3)[C@H](c3cn(-c4ccccc4)nc3-c3ccccc3)C2)cc1` here?
Answer: The growth was 109% (inactive).

Question: With `C=COC(=O)CCOCC(CC)CCCC` (stereo not given) as the molecule, how does the growth read?
Answer: Its growth is 104% (inactive).

Question: For `CC(C)(C)c1cc(NC(=O)Nc2ccc(-c3cn4c(n3)sc3cc(OCCN5CCOCC5)ccc34)cc2)no1`, which growth is on record?
Answer: Its growth is 12.4% (inactive) and 30.6% (inactive).

Question: `O=C(CN1CCN(c2cc(=O)n(-c3ccccc3)c3ccccc23)CC1)Nc1cccc(C(F)(F)F)c1` was tested. Which growth did it give?
Answer: Its growth is 4.55% (active).

Question: For `CC(C)(C)c1nn(-c2ccccc2)c2c1C(=O)CSC(c1ccccc1Cl)N2` (stereo not given), which growth is on record?
Answer: The growth was 19.8% (inactive).

Question: How did the growth turn out when `O=C1Nc2ccccc2/C1=C/C(=O)c1ccc(N2CCCCC2)cc1` was run?
Answer: The growth was 80% (inactive).

Question: With `NS(=O)(=O)c1ccc(CCn2c(SCC(=O)N/N=C/c3ccccc3O)nc3ccccc3c2=O)cc1` as the molecule, how does the growth read?
Answer: Its growth is 59.1% (inactive).

Question: Which growth does the source give for `COc1ccc(/C=C2\SC(=O)N(CN3CCN(c4cc5c(cc4F)c(=O)c(C(=O)O)cn5C4CC4)CC3)C2=O)cc1` here?
Answer: Its growth is 108% (inactive).

Question: For `C[C@H](c1nc2ccc(N)cc2[nH]1)[C@H]1CC[C@H]2[C@@H]3CCC4=CC(=O)CC[C@]4(C)[C@H]3CC[C@]12C`, which growth is on record?
Answer: Its growth is 68.1% (inactive).

Question: With `COc1cc(Nc2nc(N[C@H]3CCCC[C@@H]3N)nc3cc[nH]c(=O)c23)cc(OC)c1` as the molecule, how does the growth read?
Answer: The growth was -24.5% (active).

Question: Which growth does the source give for `CSc1nc(NCc2ccccc2)c(C#N)c(-c2cccc([N+](=O)[O-])c2)n1` here?
Answer: Its growth is 110% (inactive).

Question: How did the growth turn out when `CC(C)(C)CC(C)(C)NCc1cc(C(C)(C)C)cc(CNC(C)(C)CC(C)(C)C)c1O` was run?
Answer: The growth was 36.2% (inactive).

Question: With `c1ccc(CSc2ncccc2-c2nnc(SCCN3CCOCC3)o2)cc1` as the molecule, how does the growth read?
Answer: Its growth is 98.3% (inactive).

Question: For `CCN(CC)CC#CCOC(=O)[C@]1(C)CCC[C@]2(C)[C@H]3C[C@H]4C(C(C)C)=C[C@]3(CC[C@H]21)[C@@H]1C(=O)CCC(=O)[C@@H]14`, which growth is on record?
Answer: The growth was 11% (inactive).

Question: How did the growth turn out when `CCN1C(=O)N(CC)C2C1NN=c1s/c(=C\c3ccc[nH]3)c(=O)n12` (stereo not given) was run?
Answer: The growth was 5.56% (active).

Question: With `CCCn1cnc2c(c1=N)C(c1ccc(F)cc1)c1sc3c(C)cccc3c1O2` (stereo not given) as the molecule, how does the growth read?
Answer: The growth was -26.7% (active).

Question: With `CC(C)n1cnc2c(=S)nc[nH]c21` as the molecule, how does the growth read?
Answer: The growth was 104% (inactive).

Question: How did the growth turn out when `Cc1cc(=O)oc2cc(OCCCOc3ccc(/C=C/C(=O)Nc4ccc(Cl)cc4)cc3)ccc12` was run?
Answer: The growth was 73.9% (inactive).

Question: Which growth does the source give for `O=C(CNc1nc(-c2cccc([N+](=O)[O-])c2)cs1)Nc1cccc([N+](=O)[O-])c1` here?
Answer: Its growth is 14.3% (inactive).

Question: How did the growth turn out when `C[C@H]1C(=O)C23CCC1C[C@@]21O[C@@H]2C(C)(C)C=CC(=O)C23COC1=O` was run?
Answer: The growth was 102% (inactive).

Question: How did the growth turn out when `CN(CCC#N)C(=O)Nc1ccccc1` was run?
Answer: Its growth is 109% (inactive).

Question: With `CC(C)c1ccc(NCc2cn(-c3ccc(C(=O)O)cc3)nc2-c2cc(C(F)(F)F)cc(C(F)(F)F)c2)cc1` as the molecule, how does the growth read?
Answer: Its growth is 102% (inactive).

Question: Which growth does the source give for `CCN(CC)CC(O)CNc1ccnc2cc(Cl)c(Cl)cc12` (stereo not given) here?
Answer: The growth was 83.5% (inactive).

Question: `COc1ccc(NC(=O)CSc2nc(C)c(C(C)=O)n2-c2ccc([N+](=O)[O-])cc2)cc1` was tested. Which growth did it give?
Answer: Its growth is 91.4% (inactive).

Question: `CCOC(=O)[C@@H](Cc1ccccc1)NC(=O)c1[nH]c2ccc(Cl)cc2c(=O)c1C` was tested. Which growth did it give?
Answer: Its growth is 78% (inactive).

Question: For `COc1cccc(NC(=O)c2sc3nc4c(cc3c2N)C(O)CCC4)c1` (stereo not given), which growth is on record?
Answer: Its growth is 48.6% (inactive).

Question: With `O=C1NC(=O)C2(CCc3ccccc32)N1` (stereo not given) as the molecule, how does the growth read?
Answer: The growth was 106% (inactive).

Question: Which growth does the source give for `COc1ccc(-c2nc3ccccc3n3cccc23)cc1` here?
Answer: Its growth is 112% (inactive).

Question: Which growth does the source give for `C#CC(O)c1ccccc1` (stereo not given) here?
Answer: Its growth is 110% (inactive).

Question: For `COc1cc(-c2nc3ccc(C)cc3[nH]2)ccc1OCC(=O)N=Nc1c(O)[nH]c2ccc(Cl)cc12`, which growth is on record?
Answer: Its growth is -48.7% (active).

Question: Which growth does the source give for `CCN(CC)CCCNc1ccnc2cc3ccccc3cc12` here?
Answer: Its growth is 75.9% (inactive).
